Source: PubChem BioAssay (NCATS)
A number with no mark means an inactive call. Results filed as inconclusive are left out. Where a call stands in place of a potency, no number is given. The source made the active and inactive calls. Unless noted, calls come from the whole dose curve; as a rule, active = well fitted curve in the direction sought with a large enough effect; inconclusive = small, poorly fitted or top-dose-only effect, or another doubt; inactive = no such curve, though single readings can be large; an effect the other way counts as inactive or inconclusive.

How the values were obtained:
[1] = AP1 Signaling Pathway (AID 357; active = well fitted curve in either direction with a large enough effect, not every such curve was filed as active;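 note: ME-180 reporter cells stimulated with EGF at its EC50 level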); conditions: ME-180 AP-1-bla reporter, EGF-induced, beta-lactamase ratio, 5 h; at 7.69 µM (top of the series) unless noted
Outline: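 AP-1-bla ME-180 cells, Opti-MEM + 0.5% dialyzed FBS, plated overnight 37 °C. Cpd titration + EC50 EGF, 5 h 37 °C. CCF4 2.5 h RT; ex 405, em 460/530 ratio → %activity, AC50.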

[2] = target: Cytochrome P450 1A2 (Homo sapiens) (UniProt P05177); assay: p450-cyp1a2 (AID 410; calls by dose curve; note: potency is the fitted concentration of half-maximal effect)
Outline: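 O-Demethylation of luciferin 6' methyl ether by human CYP1A2 is monitored as luciferase luminescence. Substrate sits at Km (100uM); enzyme is 20nM. Values are scaled to 57 uM furafylline as maximal inhibition.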

[3] = NFAT Signaling Pathway (AID 444; active = well fitted curve in either direction with a large enough effect, not every such curve was filed as active;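 note: carbachol stimulus at about its EC50 of 1 µM final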); conditions: Jurkat NFAT-bla M1, carbachol, beta-lactamase ratio, 5 h; at 7.69 µM (top of the series) unless noted
Outline: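 Read-out: CCF4 FRET ratio (460 nm/530 nm) after 1 h RT dye loading, used for %activity and AC50 from titration series. Cells: Jurkat NFAT-β-lactamase/M1 line, treated with compound plus 1 uM carbachol for 5 h, 37 °C.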

[4] = Stat Signaling Pathway (AID 446; active = well fitted curve in either direction with a large enough effect, not every such curve was filed as active;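 note: ME-180 cervical cancer cells given 40 pM IL-6 alongside compound; SIE-controlled beta-lactamase reporter measured as 460/530 nm FRET emission ratio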); conditions: ME-180 (cervical carcinoma) SIE beta-lactamase reporter, IL-6 stimulated, 5 h; at 7.69 µM (top of the series) unless noted
Outline: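 Overnight-plated ME-180 cells bearing a STAT Inducible Element beta-lactamase reporter; 5 h co-exposure to compound and 40 pM IL-6; values normalized to 300 pM IL-6 and 125 nM JAK inhibitor controls.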

[5] = target: Glucocorticoid receptor (Homo sapiens) (UniProt P04150); assay: GR-GFP Redistribution (AID 450;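 active = compounds whose dose series gives a full or clear partial fitted curve of increased nuclear translocation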; note: potency is the fitted concentration of half-maximal effect); conditions: U2OS GR-GFP nuclear translocation, laser cytometry, 2 h
[6] = target: Glucocorticoid receptor (Homo sapiens) (UniProt P04150); assay: GR-EFC Redistribution (AID 451; calls by dose curve; note: potency is the fitted concentration of half-maximal effect); conditions: CHO-K1 GR-EFC translocation, beta-gal luminescence, 2 h
Outline: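 Translocation of GR-ED fusion to nuclear EA restores b-gal, read by luminescence after 1 h room-temperature detection. Engineered CHO-K1 biosensor cells, 1,000/well, exposed 2 h at 37 C to titrations up to 46 uM final.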

[7] = target: Mitogen-activated protein kinase 10 (Mus musculus) (UniProt Q61831); assay: JNK3 AlphaScreen Assay (AID 530; active = well fitted curve in either direction with a large enough effect, not every such curve was filed as active;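 note: kinase came from lysate of stimulated human HepG2 cells; signal reports phosphorylation of biotinylated GST-cJun 1-79 at Ser73 with 10 µM ATP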)
Outline: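 qHTS titrations with 15 min compound pre-incubation before adding ATP (10 uM final). Read-out: AlphaScreen of Ser73-phosphorylated biotin-GST-cJun using HepG2 lysate JNK3 activated by IL-1β and TNFα.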

[8] = target: 3',5'-cyclic-AMP phosphodiesterase 4B (Homo sapiens) (UniProt Q07343); assay: qHTS Assay for Inhibitors of PDE-IV (AID 607; active = well fitted activation curve with a large enough effect in the main read-out, with a control signal flat, not every such curve was filed as active)
Outline: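 Live HEK293 cells with a modified cyclic nucleotide-gated (CNG) channel report intracellular cAMP via membrane-potential dye fluorescence (ex 535/em 590 nm). Endogenous PDE-IV was targeted. Compounds were tested at up to 22.9 uM final; RO 20-1724 100 uM served as control.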

[9] = target: Cytochrome P450 2D6 (Homo sapiens) (UniProt P10635); assay: qHTS Assay for Inhibitors and Substrates of Cytochrome P450 2D6 (AID 891); note: nearly all actives have a fitted effect of over 60% in size; note: potency is the fitted concentration of half-maximal effect;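 for activity change, negative = inhibition: luciferin methyl ether substrate demethylated by CYP2D6 with NADPH regeneration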
Outline: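 Luminescent read-out of luciferin formed by 5 nM human CYP2D6 demethylating 30 uM Luciferin-ME EGE (Km level) over 60 min at room temperature after NADPH regeneration addition. Data normalized to full inhibition by 1.43 uM quinidine.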

[10] = target: Cytochrome P450 2C19 (Homo sapiens) (UniProt P33261); assay: qHTS Assay for Inhibitors and Substrates of Cytochrome P450 2C19 (AID 899); note: nearly all actives have a fitted effect of over 60% in size; note: potency is the fitted concentration of half-maximal effect
Outline: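 Luminescence readout of luciferin formed from 10uM Luciferin-H EGE (KM level) by 5 nM CYP2C19 in 50mM KPO4. 60 min NADPH-driven reaction at 37C after 10 min compound preincubation; data scaled to 57uM ketoconazole inhibition.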

[11] = target: Guanine nucleotide-binding protein G(i) subunit alpha-1 (Homo sapiens) (UniProt P63096); assay: qHTS Assay for Inhibitors of RGS12 GoLoco Motif Activity (Green Fluorophore) (AID 879);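 note: negative values mean loss of peptide binding seen as reduced polarization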
Outline: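 A drop in FITC polarization marked displacement of the FITC-tagged RGS12 GoLoco peptide (10 nM) from Gαi1 (50 nM). Compounds were incubated 10 min at room temperature in Tris pH 7.5 buffer containing 150 mM NaCl, 0.1 mM GDP and 0.05% NP40; unlabeled peptide titration served as control.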

[12] = qHTS Assay for Identification of Small Molecule Agonists for Thrombopoietin (TPO) Signaling Pathway (AID 917)
Outline: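 Human TPO receptor–transfected Ba/F3 cells (murine, IL-3-dependent) in IL-3-deficient medium; compounds plus TPO at EC50, 26 pM final; 24 hrs, 37 C; GpIIb-luciferase luminescence after 10 min RT detection.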

[13] = target: Muscarinic acetylcholine receptor M1 (Rattus norvegicus) (UniProt P08482); assay: qHTS Assay for Antagonists of Acetylcholine Muscarinic M1 Receptor: Kinetic Measurement of Intracellular Calcium Response (AID 943);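 note: Fluo-4 calcium signal as peak divided by basal fluorescence over 4 min; nearly all actives have a fitted effect of over 75% in size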
Outline: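 Antagonism is measured as inhibition of the carbachol-evoked calcium rise in CHO cells transfected with rat M1. Cells are dye-loaded, exposed to compound for 10 min, then stimulated with 100 nM carbachol (EC80).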

[14] = target: Pyruvate kinase (Leishmania mexicana) (UniProt Q27686); assay: qHTS Validation Assay for Inhibitors of Leishmania Mexicana Pyruvate Kinase (AID 945)
Outline: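 qHTS eight-point titrations against 0.2 nM LmPYK (E451W) in imidazole buffer pH 7.2 with 0.5 mM PEP, 0.1 mM ADP; 1 h, room temperature. Readout: PKLight luminescence, normalized to neutral DMSO wells.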

[15] = target: Pyruvate kinase PKM (Homo sapiens) (UniProt P14618); assay: qHTS Assay for Activators of Human Muscle Pyruvate Kinase (AID 954; active = well fitted curve in the direction sought with a large enough effect, not every such curve was filed as active)
Outline: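 Screening used highly purified human pyruvate kinase M2 under submaximal activity, with PEP at its Km and ADP below Km. After an hour at room temperature, ATP was read by luciferase luminescence.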

[16] = target: Alpha-galactosidase A (Homo sapiens) (UniProt P06280); assay: Counterscreen for Glucocerebrosidase Inhibitors: qHTS Assay for Human alpha-Galactosidase at pH 4.5 (AID 992)
Outline: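 Each compound is preincubated briefly with 2 nM enzyme before substrate addition (80 uM); plates then sit 20 min at ambient temperature, are quenched with 1M NaOH/1M glycine, and read fluorometrically.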

[17] = target: alpha-glucosidase (Oryza sativa, rice) (UniProt Q653V4); assay: Counterscreen for Glucocerebrosidase Inhibitors: qHTS Assay for Rice alpha-Glucosidase at pH 5.0 (AID 997)
Outline: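 Endpoint fluorogenic assay at pH 5.0: compounds (0.7 nM to 77 uM) titrated against 4 nM rice enzyme and 400 uM 4-MU-alpha-glucoside for 20 min at room temperature; NaOH/glycine stop, read ex 365/em 440 nm, Hill-fitted AC50.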

[18] = target: Cytochrome P450 3A4 (Homo sapiens) (UniProt P08684); assay: qHTS Assay for Activators of Cytochrome P450 3A4 (AID 885); note: nearly all actives have a fitted effect of over 65% in size
Outline: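 Using 20nM recombinant human CYP3A4 in potassium phosphate (200mM), substrate Luciferin-PPXE at 25uM, luminescent luciferin detection followed a 60-min RT NADPH reaction; data scaled to 57 uM ketoconazole.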

[19] = target: Muscarinic acetylcholine receptor M1 (Rattus norvegicus) (UniProt P08482); assay: qHTS Assay for Antagonists of Acetylcholine Muscarinic M1 Receptor: Measurement of IP-One Response (AID 944); note: nearly all actives have a fitted effect of over 75% in size
Outline: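 Antagonist mode with rat M1 receptor transfected into CHO cells. Compound is added first for 10 min, carbachol at its EC80 follows for 30 min, and lysis reagents then allow TR-FRET detection of accumulated IP1.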

Chain of Pyruvate kinase PKM (Homo sapiens) (P14618 whole entry, looked up): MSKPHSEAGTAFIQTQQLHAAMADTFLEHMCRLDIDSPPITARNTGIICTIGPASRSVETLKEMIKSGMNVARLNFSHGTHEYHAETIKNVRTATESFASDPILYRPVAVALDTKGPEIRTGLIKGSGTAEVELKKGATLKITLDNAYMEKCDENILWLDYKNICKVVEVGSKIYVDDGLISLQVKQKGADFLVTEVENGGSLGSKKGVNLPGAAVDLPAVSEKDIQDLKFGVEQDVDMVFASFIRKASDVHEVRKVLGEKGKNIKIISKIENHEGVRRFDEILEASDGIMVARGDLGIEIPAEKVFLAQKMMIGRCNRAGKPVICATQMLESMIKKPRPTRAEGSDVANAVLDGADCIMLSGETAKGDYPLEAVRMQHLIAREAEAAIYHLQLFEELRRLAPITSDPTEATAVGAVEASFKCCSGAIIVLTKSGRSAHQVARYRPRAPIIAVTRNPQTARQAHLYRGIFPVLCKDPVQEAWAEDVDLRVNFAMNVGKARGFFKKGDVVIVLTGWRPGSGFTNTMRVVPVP
Chain of Cytochrome P450 2D6 (Homo sapiens) (P10635 whole entry, looked up): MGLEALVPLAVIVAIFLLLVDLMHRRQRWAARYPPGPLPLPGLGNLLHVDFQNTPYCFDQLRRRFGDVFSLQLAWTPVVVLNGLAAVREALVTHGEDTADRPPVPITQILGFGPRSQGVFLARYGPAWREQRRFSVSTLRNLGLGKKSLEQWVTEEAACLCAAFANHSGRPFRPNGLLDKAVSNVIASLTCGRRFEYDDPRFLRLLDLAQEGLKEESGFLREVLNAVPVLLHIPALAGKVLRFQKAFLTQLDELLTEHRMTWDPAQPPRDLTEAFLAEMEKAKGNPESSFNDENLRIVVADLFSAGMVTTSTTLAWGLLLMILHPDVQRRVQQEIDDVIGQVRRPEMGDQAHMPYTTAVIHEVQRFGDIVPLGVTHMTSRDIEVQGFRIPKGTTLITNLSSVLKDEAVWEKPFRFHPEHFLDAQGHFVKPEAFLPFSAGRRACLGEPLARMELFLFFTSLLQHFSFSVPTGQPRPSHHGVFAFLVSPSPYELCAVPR
Chain of Glucocorticoid receptor (Homo sapiens) (P04150 whole entry, looked up, the tested form may be a part): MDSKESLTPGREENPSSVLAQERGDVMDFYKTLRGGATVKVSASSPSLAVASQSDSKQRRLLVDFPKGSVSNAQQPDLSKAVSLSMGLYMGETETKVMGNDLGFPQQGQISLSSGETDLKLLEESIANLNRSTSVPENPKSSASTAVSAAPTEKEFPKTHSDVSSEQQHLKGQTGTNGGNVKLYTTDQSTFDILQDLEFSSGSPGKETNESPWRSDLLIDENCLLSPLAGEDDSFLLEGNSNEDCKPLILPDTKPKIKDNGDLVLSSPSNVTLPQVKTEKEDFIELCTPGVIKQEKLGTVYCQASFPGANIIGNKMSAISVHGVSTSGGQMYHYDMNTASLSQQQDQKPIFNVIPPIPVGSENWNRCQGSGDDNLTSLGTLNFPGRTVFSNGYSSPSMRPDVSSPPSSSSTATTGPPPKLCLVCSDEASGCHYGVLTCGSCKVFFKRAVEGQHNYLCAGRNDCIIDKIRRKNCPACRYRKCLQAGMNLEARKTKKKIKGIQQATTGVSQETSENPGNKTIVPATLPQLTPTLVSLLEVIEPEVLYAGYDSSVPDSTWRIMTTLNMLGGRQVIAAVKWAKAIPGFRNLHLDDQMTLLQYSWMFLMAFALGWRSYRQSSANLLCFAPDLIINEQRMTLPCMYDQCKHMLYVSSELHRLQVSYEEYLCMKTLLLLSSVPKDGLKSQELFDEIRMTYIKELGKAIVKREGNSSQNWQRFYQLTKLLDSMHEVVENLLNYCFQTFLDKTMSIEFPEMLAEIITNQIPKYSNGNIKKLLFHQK
Chain of Cytochrome P450 2C19 (Homo sapiens) (P33261 whole entry, looked up): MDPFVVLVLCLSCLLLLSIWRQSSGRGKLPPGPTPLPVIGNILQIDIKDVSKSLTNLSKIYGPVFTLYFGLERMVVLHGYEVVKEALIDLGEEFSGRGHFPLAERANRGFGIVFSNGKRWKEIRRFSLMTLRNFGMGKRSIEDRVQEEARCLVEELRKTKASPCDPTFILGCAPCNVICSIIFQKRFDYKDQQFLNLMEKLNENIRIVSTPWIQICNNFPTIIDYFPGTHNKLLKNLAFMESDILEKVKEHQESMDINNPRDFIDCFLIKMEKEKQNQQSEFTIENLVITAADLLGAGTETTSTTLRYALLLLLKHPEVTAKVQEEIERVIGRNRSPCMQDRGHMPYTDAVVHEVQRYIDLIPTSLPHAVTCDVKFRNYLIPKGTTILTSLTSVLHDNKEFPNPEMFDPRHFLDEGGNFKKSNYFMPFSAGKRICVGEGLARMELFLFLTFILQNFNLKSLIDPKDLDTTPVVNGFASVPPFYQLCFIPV
Chain of Pyruvate kinase (Leishmania mexicana) (Q27686 2-499 E452W): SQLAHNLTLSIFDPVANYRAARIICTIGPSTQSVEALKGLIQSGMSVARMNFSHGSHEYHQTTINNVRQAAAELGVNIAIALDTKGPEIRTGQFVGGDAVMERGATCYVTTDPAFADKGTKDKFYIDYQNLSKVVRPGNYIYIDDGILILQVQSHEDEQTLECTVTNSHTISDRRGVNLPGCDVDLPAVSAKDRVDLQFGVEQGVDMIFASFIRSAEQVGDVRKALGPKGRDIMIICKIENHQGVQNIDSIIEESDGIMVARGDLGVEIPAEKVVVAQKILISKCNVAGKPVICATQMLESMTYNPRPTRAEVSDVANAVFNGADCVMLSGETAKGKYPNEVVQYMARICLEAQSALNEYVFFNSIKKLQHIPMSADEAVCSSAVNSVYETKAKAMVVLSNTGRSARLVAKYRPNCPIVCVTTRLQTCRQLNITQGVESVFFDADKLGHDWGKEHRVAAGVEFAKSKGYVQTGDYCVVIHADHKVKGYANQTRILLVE
Chain of Cytochrome P450 1A2 (Homo sapiens) (P05177 whole entry, looked up): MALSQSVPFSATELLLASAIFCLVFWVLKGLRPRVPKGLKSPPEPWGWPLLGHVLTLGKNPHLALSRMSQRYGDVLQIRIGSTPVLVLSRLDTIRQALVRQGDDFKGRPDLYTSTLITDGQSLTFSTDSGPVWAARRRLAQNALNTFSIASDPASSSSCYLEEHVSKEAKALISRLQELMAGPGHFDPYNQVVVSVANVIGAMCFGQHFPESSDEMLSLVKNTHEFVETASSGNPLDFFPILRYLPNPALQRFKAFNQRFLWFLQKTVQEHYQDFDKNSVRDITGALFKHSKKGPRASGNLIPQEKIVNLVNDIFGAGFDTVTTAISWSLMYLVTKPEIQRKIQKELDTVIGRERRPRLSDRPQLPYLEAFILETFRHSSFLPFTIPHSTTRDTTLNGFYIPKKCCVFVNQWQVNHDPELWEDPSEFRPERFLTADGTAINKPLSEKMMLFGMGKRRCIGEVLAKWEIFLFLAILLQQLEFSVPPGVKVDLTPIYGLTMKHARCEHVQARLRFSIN
Chain of Guanine nucleotide-binding protein G(i) subunit alpha-1 (Homo sapiens) (P63096 whole entry, looked up): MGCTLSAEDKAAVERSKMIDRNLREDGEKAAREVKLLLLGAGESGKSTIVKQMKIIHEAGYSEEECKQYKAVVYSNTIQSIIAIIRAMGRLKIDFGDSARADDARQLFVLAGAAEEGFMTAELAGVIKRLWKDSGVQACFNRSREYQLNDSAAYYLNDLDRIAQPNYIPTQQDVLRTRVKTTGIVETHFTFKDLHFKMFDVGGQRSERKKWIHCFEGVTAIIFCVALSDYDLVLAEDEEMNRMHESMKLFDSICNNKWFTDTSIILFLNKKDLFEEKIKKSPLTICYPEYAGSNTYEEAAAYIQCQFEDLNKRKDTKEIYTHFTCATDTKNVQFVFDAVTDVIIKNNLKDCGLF
Chain of Alpha-galactosidase A (Homo sapiens) (P06280 whole entry, looked up): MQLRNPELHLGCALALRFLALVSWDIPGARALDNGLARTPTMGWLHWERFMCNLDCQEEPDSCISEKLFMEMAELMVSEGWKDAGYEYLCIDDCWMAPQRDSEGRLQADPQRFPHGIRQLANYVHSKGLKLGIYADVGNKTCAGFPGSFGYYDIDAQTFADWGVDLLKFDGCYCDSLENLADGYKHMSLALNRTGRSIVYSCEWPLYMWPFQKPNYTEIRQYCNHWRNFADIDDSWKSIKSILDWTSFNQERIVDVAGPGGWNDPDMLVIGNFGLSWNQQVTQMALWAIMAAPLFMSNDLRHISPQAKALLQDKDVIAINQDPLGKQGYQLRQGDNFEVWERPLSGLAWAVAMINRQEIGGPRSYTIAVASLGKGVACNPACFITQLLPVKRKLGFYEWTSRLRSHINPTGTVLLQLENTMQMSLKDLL
Chain of 3',5'-cyclic-AMP phosphodiesterase 4B (Homo sapiens) (Q07343 whole entry, looked up): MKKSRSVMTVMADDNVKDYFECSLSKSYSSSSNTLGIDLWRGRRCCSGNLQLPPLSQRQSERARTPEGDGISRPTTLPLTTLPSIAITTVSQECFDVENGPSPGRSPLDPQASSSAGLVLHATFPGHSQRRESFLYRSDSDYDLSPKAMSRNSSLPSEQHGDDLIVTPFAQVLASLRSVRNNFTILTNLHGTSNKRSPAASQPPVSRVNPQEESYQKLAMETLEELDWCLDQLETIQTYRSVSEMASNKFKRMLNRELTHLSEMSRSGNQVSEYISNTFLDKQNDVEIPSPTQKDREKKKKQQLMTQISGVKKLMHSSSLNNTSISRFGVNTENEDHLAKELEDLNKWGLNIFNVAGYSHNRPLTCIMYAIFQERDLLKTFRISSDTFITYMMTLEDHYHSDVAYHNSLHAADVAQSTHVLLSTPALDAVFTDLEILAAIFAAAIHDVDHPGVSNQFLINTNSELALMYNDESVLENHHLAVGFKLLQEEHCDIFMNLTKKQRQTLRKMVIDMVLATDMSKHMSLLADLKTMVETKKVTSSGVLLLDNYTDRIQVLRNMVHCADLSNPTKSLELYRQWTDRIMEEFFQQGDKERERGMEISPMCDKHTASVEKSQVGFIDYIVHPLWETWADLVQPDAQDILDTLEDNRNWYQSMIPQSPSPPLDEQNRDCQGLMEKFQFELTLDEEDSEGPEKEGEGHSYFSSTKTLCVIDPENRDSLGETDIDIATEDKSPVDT

## CN1C[C@@H](O)[C@@H](O)[C@@H](O)[C@@H]1CO
[1]
  activity change, negative = inhibition: 0.324% [at 38 µM]
[2]
  Potency: inactive
[3]
  activity change, negative = inhibition: 16.3% [at 38 µM]
[4]
  activity, negative = inhibition: -5.85% [at 38 µM]
[5]
  Potency: > 46 µM
[6]
  Potency: > 46 µM
[7]
  Potency: inactive
[8]
  Potency: inactive
[9]
  Potency: inactive
[10]
  Potency: inactive

## C#C[C@H](N)CCC(=O)O
[1]
  activity change, negative = inhibition: 2.59% [at 38 µM]
[2]
  Potency: inactive
[3]
  activity change, negative = inhibition: -4.34% [at 38 µM]
[4]
  activity, negative = inhibition: 1.65% [at 38 µM]
[5]
  Potency: > 46 µM
[6]
  Potency: > 46 µM
[7]
  Potency: inactive
[8]
  Potency: inactive
[11]
  outcome: inactive
[9]
  Potency: inactive
[12]
  outcome: inactive
[13]
  Potency: inactive
[14]
  outcome: inactive
[15]
  outcome: inactive
[16]
  outcome: inactive
[17]
  Potency: inactive

## CN(CCc1ccccn1)c1ccc2c(c1)Cc1ccccc1-2
[1]
  activity change, negative = inhibition: -10.1%
[2]
  Potency: 0.631 µM (active)
[3]
  activity change, negative = inhibition: -13.8%
[4]
  activity, negative = inhibition: 7.42%
[5]
  Potency: > 46 µM
[6]
  Potency: > 9.22 µM
[7]
  Potency: inactive
[8]
  Potency: inactive
[18]
  Potency: inactive
[9]
  Potency: 3.16 µM (active)
[10]
  Potency: 0.794 µM (active)

## CCN1/C(=C\C(C)=O)Sc2ccc(OC)cc21
[1]
  activity change, negative = inhibition: -18.4% [at 38 µM]
[2]
  Potency: 0.631 µM (active)
[3]
  activity change, negative = inhibition: 10.3% [at 38 µM]
[4]
  activity, negative = inhibition: 2.84% [at 38 µM]
[5]
  Potency: > 46 µM
[6]
  Potency: > 46 µM
[7]
  Potency: inactive
[8]
  Potency: inactive
[9]
  Potency: inactive
[10]
  Potency: inactive

## Oc1ccc([C@@H]2CNCc3sccc32)cc1O
[1]
  activity change, negative = inhibition: -15.6% [at 38 µM]
[2]
  Potency: inactive
[3]
  activity change, negative = inhibition: 8.54% [at 38 µM]
[4]
  activity, negative = inhibition: 5.59% [at 38 µM]
[5]
  Potency: > 46 µM
[6]
  Potency: > 46 µM
[7]
  Potency: inactive
[8]
  Potency: inactive
[11]
  outcome: inactive
[18]
  Potency: inactive
[19]
  Potency: inactive
[14]
  outcome: inactive
[15]
  outcome: inactive
[16]
  outcome: inactive
[17]
  Potency: inactive

## CCCCC/C=C\C[C@H](O)/C=C\c1cccc(C[C@H](O)CCCCO)n1
[1]
  activity change, negative = inhibition: -11.3% [at 38 µM]
[2]
  Potency: inactive
[3]
  activity change, negative = inhibition: -9.64% [at 38 µM]
[4]
  activity, negative = inhibition: 54.3% [at 38 µM]
[5]
  Potency: > 46 µM
[6]
  Potency: > 46 µM
[7]
  Potency: inactive
[8]
  Potency: inactive
[11]
  outcome: inactive
[18]
  Potency: inactive
[12]
  outcome: inactive
[14]
  outcome: inactive
[15]
  outcome: inactive
[16]
  outcome: inactive
[17]
  Potency: inactive
